The results in this text go back to PubChem BioAssay (NCI).

The panel holds about 83,000 compounds, 20% with a hit somewhere; the sample as a whole holds those more often.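 48-hour exposure, single concentration, 96-well plates; percent growth endpoint where 0 means no net growth. Active: below 10.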 Values without a mark were called inactive. The source made the active and inactive calls.

The test concerns COLO 205 colon. Nature of the test: NCI-60 one-dose screen, 48 h (100 = growth as untreated, 0 = no growth, -100 = all killed). As to conditions: 10 µM unless noted.
In the case of `CS(=O)(=O)Nc1cc(-c2ccc3ncnc(Nc4ccc5c(cnn5Cc5ccc(F)cc5)c4)c3c2)cnc1Cl`, the growth was 60.1%.

As for `CCSc1nc2scc(C)c2c(=O)[nH]1`, the growth is 111%.

Take `Fc1cccc(Oc2ccc(Nc3ncnc4ccc(OCCCN5CCOCC5)cc34)cc2Cl)c1`: the growth was 79.4%.

Take `O=C(Nc1cccc2ccccc12)NC1CC1`: the growth is 107%.

On to `Clc1ccc2c(NC3CCC(N4CCOCC4)CC3)ccnc2c1` (configuration not stated), for which the growth is 81.4%.

Turning to `Cc1cc(N2CCN(CCNc3ccnc4cc(Cl)ccc34)CC2)nc(N2CCOCC2)n1`, the growth is 11.6%.

Regarding `c1cnc2c(-c3nc4ccc5[nH]ncc5c4c4c3CCCC4)c[nH]c2c1`, the growth is 26.7%.

With `O=C(O)c1ccc(-n2cc(/C=N/Nc3ccccc3)c(-c3ccc(F)cc3F)n2)cc1`, the growth is 108%.

Turning to `C=C(CBr)[C@@H]1CC[C@]2(C(=O)O)CC[C@]3(C)[C@H](CC[C@@H]4[C@@]5(C)CCC(=O)C(C)(C)[C@@H]5CC[C@]43C)[C@@H]12`, the growth is 99.9%.

On to `O=C(CSC(=S)n1cnnc1)NC(=O)c1ccccc1`, for which the growth was 119%.

For the molecule `CC(C)(C)CC(C)(C)NC(=O)Nc1ncccc1OCc1ccccc1`, the growth was 105%.

For `Oc1ccc(Cl)cc1/C=N\NC(=S)N/N=C/c1cc(Cl)ccc1O`, the growth is 41.5%.

`CCc1ncnc2c1ccn2C(C)c1ccc(OC)c(F)c1` (configuration not stated): the growth is 26.3%.

As for `C/C(=N\O)c1ccc(Cl)cc1`, the growth is 108%.

On to `CN(C)CCNC(=O)c1cc2c3cc(Cl)ccc3[nH]c2c2ncccc12`, for which the growth is -17.9% (active).

For the molecule `O=C(/C=C/c1ccco1)Nc1ncc(Cc2cccc(C(F)(F)F)c2)s1`, the growth is -47.5% (active).

Take `Cc1cc(S(=O)(=O)/N=C(\N)n2nc(C)c(C)c2C)c(SCc2ccccc2)cc1Cl`: the growth was 114%.

On to `CN(c1cc2ncc(=O)[nH]c2cc1NC(N)=NCc1ccc(Cl)cc1)C1CCCCC1`, for which the growth was -63.6% (active).

With `COc1cc(-c2nc3sccn3c2-c2ccnc(NCCNS(=O)(=O)c3ccccc3)n2)ccc1F`, the growth is 40.4%.

On to `O=C(Nc1cccc(-c2ccc(N3CCOCC3)nn2)c1)Nc1cccc(C(F)(F)F)c1`, for which the growth is 81%.

As to `COCCNC(=O)Nc1ccc2nc(-c3cccs3)c(-c3cccs3)nc2c1`, the growth was 107%.

Take `O=C1/C=C/[C@@H](O)[C@@H]2C[C@@H](O)C[C@H]2/C=C/CCC[C@H](CCc2ccccc2)O1`: the growth is -72.5% (active).

Consider `CC(=O)Oc1ccc(/C(=C(\C)c2ccc(Cl)cc2)c2ccc(OCCN3CCCCC3)cc2)cc1`, for which the growth is -52.4% (active).

As for `N#Cc1nc(-c2ccc(F)cc2)oc1S(=O)(=O)N1CCOCC1`, the growth was -36.4% (active).

With `C#CCNC(=O)[C@H](CC)[C@H]1CC[C@H](C)[C@H]([C@@H](C)[C@H](O)[C@H](C)C(=O)[C@H](CC)C2O[C@]3(C=CC(=O)[C@]4(CC[C@@](C)([C@H]5CC[C@](O)(CC)[C@H](C)O5)O4)O3)[C@H](C)C[C@@H]2C)O1` (some centres not stated), the growth was 10.8%.

`COc1ccc(CNc2c3ccccc3nc3ccccc23)cc1`: the growth is 11.6%.

Consider `Clc1cc(Cl)c(Cl)c(-c2nnc(SCc3ccncc3Br)o2)c1`, for which the growth was 110%.
